We go through 27 molecules from PMC11062922 (Nature Chemical Biology, 2023).

What all share (set-up): species or system human, MV4-11 + K-562 + COLO205 + SK-N-BE2 + OVCAR-8
For one assay, the system named is PIK3CD. To be noted: read-out: apparent Kd, n = 1.
The subject of the next assay is PDGFRB. The note with it: read-out: apparent Kd, n = 1.
A further assay relates to NQO1. The note with it: read-out: apparent Kd, n = 1.
In a further assay the test system is NQO2. The note with it: read-out: apparent Kd, n = 1.
Another assay concerns MAP2K1. The note with it: read-out: apparent Kd, n = 1.
The next assay has as its system PDXK. To be noted: read-out: apparent Kd, n = 1.
A further assay concerns EPHB2. The note with it: read-out: apparent Kd; compound concentrations: 100 nM and 1000 nM (sheet 'Samples'), CATDS: 3.4039918374270103E-2; n = 1.
The next assay deals with MAP4K5. To be noted: read-out: apparent Kd; compound concentrations:100 nM and 1000 nM (sheet 'Samples'); n = 1.
A further assay relates to CSNK1D. The note with it: read-out: apparent Kd, n = 1.
A further assay concerns NLK. The note with it: read-out: apparent Kd, n = 1.
The test system of another assay is TGFBR2. To be noted: read-out: apparent Kd; compound concentrations:100 nM and 1000 nM (sheet 'Samples'); n = 1.
The subject of a further assay is EPHB1. The note with it: read-out: apparent Kd; compound concentrations:100 nM and 1000 nM (sheet 'Samples'); n = 1.
The subject of another assay is MAPKAPK2. The note with it: read-out: apparent Kd, n = 1.
Another assay has as its system CSNK1A1. To be noted: read-out: apparent Kd, n = 1.
Where [1] appears, read: compound concentrations:100 nM and 1000 nM (sheet 'Samples').

SMILES strings stand for the structures. Where two headings read alike, the source gives them in different places.

In the case of `Cc1ccc(-n2nc(C(C)(C)C)cc2NC(=O)Nc2ccc(OCCN3CCOCC3)cc2)cc1` [BIRB0876BS], the potency estimated from few doses in the assay with PIK3CD (setting [1]) is 9.61 nM. Turning to `O=C1NC(=O)C(c2cccc(Cl)c2)=C1Nc1ccc(O)c(Cl)c1` [SB-409514], the potency estimated from few doses in the assay with PDGFRB (compound concentrations: 100 nM and 1000 nM (sheet 'Samples'), CATDS: 0.33776588797305401) is 1280 nM.

Consider `CS(=O)(=O)c1ccc(-c2nc3n(c2-c2ccncc2)CCC3)cc1` [SKF-105942], for which the potency estimated from few doses with NQO1 (compound concentrations: 100 nM and 1000 nM (sheet 'Samples'), CATDS: 0.13363559113377599) is 1480 nM; in the assay on NQO2 (compound concentrations: 100 nM and 1000 nM (sheet 'Samples'), CATDS: 0.142598499620046) it was 1270 nM; in the assay on PIK3CD (compound concentrations: 100 nM and 1000 nM (sheet 'Samples'), CATDS: 0.51073942178012399) it was 141 nM. `Fc1cccc(COc2ccc(Nc3ncncc3C#Cc3ccccc3)cc2Cl)c1` [GW651576X]: the potency estimated from few doses was 2200 nM in the assay on MAP2K1 (compound concentrations: 100 nM and 1000 nM (sheet 'Samples'), CATDS: 4.57330679966748E-2); 2090 nM with NQO1 (compound concentrations: 100 nM and 1000 nM (sheet 'Samples'), CATDS: 4.6647451225595299E-2). With `Cn1cc(C2=C(c3cn(CCCN/C(N)=N/[N+](=O)[O-])c4ccccc34)C(=O)NC2=O)c2ccccc21` [RO0318161-000], the potency estimated from few doses in the assay with PDXK (compound concentrations: 100 nM and 1000 nM (sheet 'Samples'), CATDS: 0.37249947882966999) is 866 nM.

On to `COc1cc(N2CCN(C(C)C)CC2)ccc1Nc1nc(Nc2cccc(F)c2C(=O)O)c2cc[nH]c2n1` [GSK1819799A], for which the potency estimated from few doses with MAP2K1 (compound concentrations: 100 nM and 1000 nM (sheet 'Samples'), CATDS: 4.3561445001152499E-2) is 1870 nM. `COc1cccc(C2=C(c3cn(C)c4c(C)cccc34)C(=O)NC2=O)c1` [RO3301012-000]: the potency estimated from few doses was 1550 nM with NQO1 (compound concentrations: 100 nM and 1000 nM (sheet 'Samples'), CATDS: 0.106114123885474); 2000 nM in the assay with PDXK (compound concentrations: 100 nM and 1000 nM (sheet 'Samples'), CATDS: 9.7216683357623401E-2).

On to `COc1ccc(C2=C(c3cn(C)c4ccccc34)C(=O)NC2=O)cc1OC` [RO3206363-000], for which the potency estimated from few doses was 1430 nM in the assay with EPHB2; 722 nM with NQO2 (compound concentrations: 100 nM and 1000 nM (sheet 'Samples'), CATDS: 4.2100406306544602E-2); 9.3 nM in the assay with PIK3CD (compound concentrations: 100 nM and 1000 nM (sheet 'Samples'), CATDS: 0.47573299908292999). With `CCS(=O)(=O)c1ccc(OC)c(Nc2ncc(-c3cccc(F)c3)o2)c1` [GW621970X_KCGS], in the assay with PDGFRB (setting [1]), the potency estimated from few doses is 1960 nM.

As for `COc1ccc(Nc2nccc(N3CCC(NC(=O)Nc4cccc(OC)c4)C3)n2)cc1` (centres unmarked) [GSK1379742A], the potency estimated from few doses with MAP2K1 (compound concentrations: 100 nM and 1000 nM (sheet 'Samples'), CATDS: 0.105548477944527) was 2400 nM; with NQO1 (compound concentrations: 100 nM and 1000 nM (sheet 'Samples'), CATDS: 0.15295412535869199) it was 1120 nM. For `Cl.Oc1ccc2ncnc(Nc3ccc(OCc4ccccc4)cc3)c2c1` [GI262866A], the potency estimated from few doses in the assay with PDXK (setting [1]) is 506 nM. Consider `Cc1[nH]nc2c1N=C(c1ccccc1Cl)c1cc([N+](=O)[O-])ccc1N2` [RO0274406-000], for which, in the assay with PDXK (compound concentrations: 100 nM and 1000 nM (sheet 'Samples'), CATDS: 8.1891234484878103E-2), the potency estimated from few doses was 832 nM. Take `COc1cc(F)c(F)c(F)c1C(=O)c1cnc(NC2CCN(S(C)(=O)=O)CC2)nc1N` [RO4600703-000]: the figures for the potency estimated from few doses with NQO2 (setting [1]) and in the assay on PDXK (setting [1]) were 426 nM and 501 nM, respectively. As for `COc1cc2ncn(-c3cc(O[C@H](C)c4ccccc4Cl)c(C(N)=O)s3)c2cc1OC` [GSK237701A], the potency estimated from few doses with MAP4K5 is 1160 nM. For the molecule `COc1ccc(-c2nn3ncccc3c2-c2ccnc(Nc3ccc4c(c3)OCCO4)n2)cc1` [GW827106X], the potency estimated from few doses in the assay on CSNK1D (compound concentrations: 100 nM and 1000 nM (sheet 'Samples'), CATDS: 4.1816048723515499E-2) is 2430 nM; in the assay with NLK (compound concentrations: 100 nM and 1000 nM (sheet 'Samples'), CATDS: 4.4703419918465902E-2), 1990 nM. For `Cc1ccc(NC(=O)Nc2ccccc2)cc1-c1ccc(C(=O)Nc2ccncc2)cc1` [GSK1398471A], the potency estimated from few doses with PDGFRB (compound concentrations: 100 nM and 1000 nM (sheet 'Samples'), CATDS: 0.100538994858546) was 1940 nM. On to `CC(=O)Nc1ccc2c(C3=C(c4cn(C)c5ccccc45)C(=O)NC3=O)cn(C)c2c1` [RO0317596-000], for which the potency estimated from few doses is 1590 nM in the assay with NQO2 (compound concentrations: 100 nM and 1000 nM (sheet 'Samples'), CATDS: 0.111698981376187); 554 nM in the assay on PDXK (compound concentrations: 100 nM and 1000 nM (sheet 'Samples'), CATDS: 0.18147743783192199). As for `Cn1cc(C2=C(c3cccc([N+](=O)[O-])c3)C(=O)NC2=O)c2ccccc21` [RO0317474-000], the potency estimated from few doses with NQO2 (compound concentrations: 100 nM and 1000 nM (sheet 'Samples'), CATDS: 0.12983117909003999) was 1960 nM; in the assay with PDXK (compound concentrations: 100 nM and 1000 nM (sheet 'Samples'), CATDS: 0.221818886522231), 628 nM. Regarding `Cc1ccc(NC(=O)c2ccc(Cl)cc2)cc1-c1ccc(C(=O)Nc2ccncc2)cc1` [GSK1398467A], the potency estimated from few doses with CSNK1D (compound concentrations: 100 nM and 1000 nM (sheet 'Samples'), CATDS: 0.16187565637937301) was 2020 nM. Turning to `Cn1cc(C2=C(c3cn(CCCCCO)c4ccccc34)C(=O)NC2=O)c2ccccc21` [RO0318053-000], the potency estimated from few doses was 959 nM in the assay on NQO2 (compound concentrations: 100 nM and 1000 nM (sheet 'Samples'), CATDS: 9.2585577918862794E-2); 60.4 nM in the assay with PDXK (compound concentrations: 100 nM and 1000 nM (sheet 'Samples'), CATDS: 0.25573485461169798).

For the molecule `COc1ccc(C2=C(Nc3cccc(O)c3)C(=O)NC2=O)cc1` [SB-390766], the results for the potency estimated from few doses with NLK (setting [1]) and with TGFBR2 were 2210 nM and 2030 nM, respectively. On to `COc1cc2ncn(-c3cc(OCc4sccc4Cl)c(C(N)=O)s3)c2cc1OC` [GSK448459A], for which the potency estimated from few doses with MAP4K5 was 30.8 nM. Turning to `NC(=O)c1cccnc1COc1cc(-c2ccc(N3CCOCC3)nc2)cc2ncccc12` [BI01125081], the potency estimated from few doses in the assay on EPHB1 is 738 nM; in the assay on PDXK (setting [1]) it was 1680 nM; in the assay with PIK3CD (setting [1]), 126 nM; in the assay on TGFBR2, 1310 nM. Regarding `Nc1c(C(=O)c2ccccc2)cnn1-c1ccc(F)cc1` [RO1151246-000], the values for the potency estimated from few doses in the assay with MAP2K1 (setting [1]) and with MAPKAPK2 (setting [1]) were 1470 nM and 665 nM, respectively.

Regarding `Fc1ccc(-c2ncn(C3CCNCC3)c2-c2ccnc(Oc3ccc4c(c3)OCO4)n2)cc1` [SB-250715], the potency estimated from few doses is 1300 nM with CSNK1A1 (setting [1]); 271 nM in the assay on CSNK1D (setting [1]); 1050 nM with MAP2K1 (setting [1]); 4.25 nM in the assay with MAPKAPK2 (setting [1]); 1700 nM in the assay with NQO1 (setting [1]). `Cl.Fc1cccc(COc2ccc(Nc3ncnc4cc(-c5ccc[nH]5)sc34)cc2Cl)c1` [GW693881A]: the potency estimated from few doses in the assay with NQO2 (compound concentrations: 100 nM and 1000 nM (sheet 'Samples'), CATDS: 0.24245202120631801) is 560 nM.

Regarding `Fc1ccc(-c2nn3ccccc3c2-c2ccncc2)cc1` [GW434756X], the potency estimated from few doses in the assay on CSNK1A1 (compound concentrations: 100 nM and 1000 nM (sheet 'Samples'), CATDS: 7.0903830983545899E-2) was 1120 nM; with CSNK1D (compound concentrations: 100 nM and 1000 nM (sheet 'Samples'), CATDS: 0.180022890791455) it was 233 nM; in the assay with MAPKAPK2 (compound concentrations: 100 nM and 1000 nM (sheet 'Samples'), CATDS: 0.114976727477382), 449 nM.
